# Assay results from the supplement of paper PMC3342239.
# Structures can show the parent of a compound that is named as a salt.
# Tested on: Saccharomyces cerevisiae
# Experiment: fraction of cells in G1 phase (DNA content, flow cytometry); higher = more cells with unreplicated DNA (G1 delay)
# Details: temperature: 30 C; YPD; JTY2953 pdr5 snq2 (sensitized); drug added to: actively dividing cells; 6 h
# Procedure: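 S. cerevisiae cultures in YPD at 30°C were treated with each drug of the Enzo FDA-approved library at 20 µg/ml (final µM given per drug). Cells were fixed after 6–7 h (S1) or 6 h (S2), or after 4.33 h for BY4741 (S3), then stained with SYTOX Green. %G1 is the Dean-Jett-Fox G1 peak area divided by the G1+G2/M peak areas, written as a fraction and averaged over at least two independent experiments. DMSO reference: mean ~0.49; >0.60 is called High G1 and <0.3876 Low G1. Scale: lower means mitotic delay.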
row,Structure (SMILES),fraction of cells in G1 phase
1,O=c1[nH]c2ccccc2n1C1CCN(CCCC(c2ccc(F)cc2)c2ccc(F)cc2)CC1 [Pimozide] (43.3313 µM),0.344

# Same assay, conditions: temperature: 30 C; YPD; JTY2953 pdr5 snq2 (sensitized); drug added to: cultures diluted from stationary phase; 6-7 h
row,Structure (SMILES),fraction of cells in G1 phase
1,O=C(CCCN1CCC2(CC1)C(=O)NCN2c1ccccc1)c1ccc(F)cc1 [Spiperone] (50.5713 µM),0.484
2,CC[C@@H](C(N)=O)N1CCCC1=O [Levetiracetam] (117.5 µM),0.529
3,O=c1[nH]c2ccccc2n1C1CCN(CCCC(c2ccc(F)cc2)c2ccc(F)cc2)CC1 [Pimozide] (43.3313 µM),0.85
4,C[N+](C)(C)CCCCCCCCCC[N+](C)(C)C [Decamethonium 2Br] (77.371 µM),0.472
5,N[C@@H]1C[C@H]1c1ccccc1.N[C@H]1C[C@@H]1c1ccccc1 [Tranylcypromine] (150.156 µM),0.531
6,CCN(C)C(=O)Oc1cccc([C@H](C)N(C)C)c1 [Rivastigmine] (79.8902 µM),0.504
7,Oc1ccc2c3c1O[C@H]1c4[nH]c5ccccc5c4C[C@@]4(O)[C@@H](C2)N(CC2CC2)CC[C@]314 [Naltrindole HCl] (48.2499 µM),0.504
8,CN1[C@@H]2CC[C@H]1C[C@@H](OC(=O)C(CO)c1ccccc1)C2 (some centres undefined) [Atropine sulfate] (69.1138 µM),0.474
9,O=C1C[C@@H]2OCC=C3CN4CC[C@]56c7ccccc7N1[C@H]5[C@H]2[C@H]3C[C@H]46 [Strychnine HCl] (59.8047 µM),0.497
10,CC(C)CC(N(C)C)C1(c2ccc(Cl)cc2)CCC1 (centres undefined) [Sibutramine HCl] (71.4652 µM),0.516
11,COc1ccc(C(CN(C)C)C2(O)CCCCC2)cc1 (centres undefined) [Venlafaxine HCl] (72.0954 µM),0.453
12,COc1ccc(CCN2CCC(Nc3nc4ccccc4n3Cc3ccc(F)cc3)CC2)cc1 [Astemizole] (43.6125 µM),0.501
13,C=CCN1CC[C@]23c4c5ccc(O)c4O[C@H]2/C(=N/N=C2\CC[C@@]4(O)[C@H]6Cc7ccc(O)c8c7[C@@]4(CCN6CC=C)[C@H]2O8)CC[C@@]3(O)[C@H]1C5 [Naloxonazine 2HCl] (30.7323 µM),0.456
14,CO[C@]12C[C@@H](COC(=O)c3cncc(Br)c3)CN(C)[C@@H]1Cc1cn(C)c3cccc2c13 [Nicergoline] (41.2884 µM),0.481
15,C[C@@H]1O[C@@H](O[C@H]2C[C@@H](O)[C@]3(CO)[C@H]4[C@H](O)C[C@]5(C)[C@@H](C6=CC(=O)OC6)CC[C@]5(O)[C@@H]4CC[C@]3(O)C2)[C@H](O)[C@H](O)[C@H]1O [Ouabain] (27.4424 µM),0.521
16,O=P1(N(CCCl)CCCl)NCCCO1 (centres undefined) [Cyclophosphamide monohydrate] (76.6021 µM),0.501
17,O=C(O)CCCc1ccc(N(CCCl)CCCl)cc1 [Chlorambucil] (65.7421 µM),0.456
18,Oc1ccc2c3c1O[C@H]1c4oc5ccccc5c4C[C@@]4(O)[C@@H](C2)N(CC2CC2)CC[C@]314 [Naltriben methanesulfonate hydrate] (39.093 µM),0.45
19,C[C@@H]1CN([C@H]2CC[C@](C#N)(c3ccc(F)cc3)CC2)CC[C@]1(C(=O)O)c1ccccc1 [Levocabastine HCl] (47.5588 µM),0.468

row,Structure (SMILES),fraction of cells in G1 phase
1,c1ccc2c(c1)OCC(C1=NCCN1)O2 (centres undefined) [Idazoxan] (97.9286 µM),0.48
2,O=C1CC[C@@]2(O)[C@H]3Cc4ccc(O)c5c4[C@@]2(CCN3CC2CC2)[C@H]1O5 [Naltrexone HCl] (58.5805 µM),0.509
3,CCCN1C[C@H](CSC)C[C@@H]2c3cccc4[nH]cc(c34)C[C@H]21 [Pergolide mesylate] (63.5937 µM),0.489
4,CC[C@H](C)[C@H]1O[C@]2(C=C[C@@H]1C)C[C@@H]1C[C@@H](C/C=C(\C)[C@@H](O[C@H]3C[C@H](OC)[C@@H](O[C@H]4C[C@H](OC)[C@@H](O)[C@H](C)O4)[C@H](C)O3)[C@@H](C)/C=C/C=C3\CO[C@@H]4[C@H](O)C(C)=C[C@@H](C(=O)O1)[C@]34O)O2.CO[C@H]1C[C@H](O[C@H]2[C@H](C)O[C@@H](O[C@@H]3/C(C)=C/C[C@@H]4C[C@@H](C[C@]5(C=C[C@H](C)[C@@H](C(C)C)O5)O4)OC(=O)[C@@H]4C=C(C)[C@@H](O)[C@H]5OC/C(=C\C=C\[C@@H]3C)[C@]54O)C[C@@H]2OC)O[C@@H](C)[C@@H]1O [Abamectin] (22.9069 µM),0.516
5,C=CCN1C[C@H](C(=O)N(CCCN(C)C)C(=O)NCC)C[C@@H]2c3cccc4[nH]cc(c34)C[C@H]21 [Cabergoline] (44.2853 µM),0.496
6,CCCC[N+]1(C)[C@@H]2C[C@@H](OC(=O)[C@H](CO)c3ccccc3)C[C@H]1[C@@H]1O[C@@H]12 (some centres undefined) [Scopolamine n-butylbromide] (55.482 µM),0.488
7,CC(C)[C@@]1(NC(=O)[C@@H]2C[C@@H]3c4cccc5[nH]cc(c45)C[C@H]3N(C)C2)O[C@@]2(O)[C@@H]3CCCN3C(=O)[C@H](Cc3ccccc3)N2C1=O [Dihydroergocristine mesylate] (32.6932 µM),0.465
8,CC[C@@H](CO)NC(=O)[C@@H]1C=C2c3cccc4c3c(cn4C)C[C@H]2N(C)C1 [Methysergide] (56.5822 µM),0.48
9,COc1ccc2c(c1)[C@]13CCCC[C@@H]1[C@H](C2)N(C)CC3 [Dextromethorphan HBr] (73.6903 µM),0.503
10,CN1[C@@H]2C[C@@H](OC(=O)[C@H](CO)c3ccccc3)C[C@H]1[C@@H]1O[C@@H]12 [Scopolamine HBr] (65.928 µM),0.464
11,CN1C[C@@H](NS(=O)(=O)N(C)C)C[C@@H]2c3cccc4c3c(cn4C)C[C@H]21 [Mesulergine HCl] (55.1728 µM),0.547
12,O=c1[nH]c2ccccc2n1CCCN1CCC(n2c(=O)[nH]c3cc(Cl)ccc32)CC1 [Domperidone] (46.957 µM),0.505
13,CN1C[C@H](C(=O)N[C@]2(C)O[C@@]3(O)[C@@H]4CCCN4C(=O)[C@H](Cc4ccccc4)N3C2=O)C=C2c3cccc4[nH]cc(c34)C[C@H]21 [Ergotamine D-tartrate] (34.3833 µM),0.499
14,CC(CCc1ccccc1)NC(C)C(O)c1ccc(O)cc1 (centres undefined) [Buphenine] (59.5415 µM),0.512
15,NCCCNCCSP(=O)(O)O [Amifostine] (93.3599 µM),0.512
16,CCCC(=O)OCC[N+](C)(C)C [Butyrylcholine Cl] (114.768 µM),0.504
17,CC(C)(C)NCC(O)c1ccccc1Cl (centres undefined) [Tulobuterol] (87.8208 µM),0.493
18,CC(C)NCC(O)c1ccc(N)c(C#N)c1 (centres undefined) [Cimaterol] (91.2039 µM),0.493
19,Cc1c(N)nc(C(CC(N)=O)NCC(N)C(N)=O)nc1C(=O)NC(C(=O)NC(C)C(O)C(C)C(=O)NC(C(=O)NCCc1nc(-c2nc(C(=O)NCCC[S+](C)C)cs2)cs1)C(C)O)C(O[C@@H]1O[C@@H](CO)[C@@H](O)[C@H](O)[C@@H]1O[C@H]1O[C@H](CO)[C@@H](O)[C@H](OC(N)=O)[C@@H]1O)c1cnc[nH]1 (some centres undefined) [Bleomycin sulfate] (14.1285 µM),0.924
